The campaign covered roughly 69,000 compounds. About 8,600 (12%) showed an effect of 50% or more. The list comes from a sample in which strong results are over-represented; it also holds similar structures and randomly drawn compounds.

The subject of this test is Plasmodium berghei. The test is described as follows: Screen against P. berghei liver stage (PbLuc), transformed with Luciferase, at 10uM. In kind it is functional, HepG2. As to conditions: tested at 10 uM.
Regarding `CN(C[C@@H]1CCC[C@@H]2CN(Cc3cccnc3)C[C@@H]21)C1CC1`, the INHIBITION came out at -5.63%. In the case of `CNC(=O)CNC(=O)Nc1cc(-c2ccccc2)ns1` it was 73.3%.

Regarding `COCCCNc1ncc(-c2cccc(F)c2)c(-c2nccn2C)n1`, the INHIBITION is 13.7%. Take `Cc1cc(C)c(CNC(=O)CCC2CCCO2)c(=O)[nH]1` (stereo unspecified): the INHIBITION was 11.45%. In the case of `CCOCC1CN(C(=O)[C@H]2CCCO2)Cc2nnn(CC3CC3)c21` (stereo partly specified) it was 57.1%; in that of `COc1cnc(C2(O)CCN(C(=O)c3cccnc3)CC2)c(OC)n1`, 60.8%; in that of `N#Cc1ccc(OCCNCCn2cccn2)cc1`, 27.6%. The result for `CNC(=O)CN1CCC(CN(C)Cc2ccncc2Cl)CC1` reads -22.1%; that for `CC(C)(C)c1n[nH]c(C2CN(C(=O)c3cc(Cl)c[nH]3)CCO2)n1` (stereo unspecified), 19.7%.

As for `Cc1nccc(N[C@H]2CN(C(=O)C3(C#N)CCOCC3)C[C@@H]2C(C)C)n1`, the INHIBITION is recorded as -5.1%. Turning to `O=C(c1ccc(CN2CCCCC2)cc1)N1CCCC1c1cccs1` (stereo unspecified), the INHIBITION is 31%. In the case of `CN1CCC(c2cccc(NCc3ccncc3)n2)CC1` it was -2.09%. For the compound `COCCCN1C(=O)CC[C@H]2CN(Cc3ncc[nH]3)CC[C@H]21`, the INHIBITION was 38.8%. In the case of `Cc1nc(CCNC(Cc2ccncc2)C(F)(F)F)cs1` (stereo unspecified) it was 59.3%; in that of `CCC1CCCN(Cc2nc(N)c3ccccc3n2)C1` (stereo unspecified), 36.75%; in that of `COc1cccc(CCC(=O)N2CCCC(c3nncn3C)C2)c1` (stereo unspecified), 4.71%. In the case of `Cc1ccccc1N1CCN(C(=O)c2cscn2)C(C)C1` (stereo unspecified) it was 10.3%. With `O=C(NCc1nc(NC2CCCC2)c2cc(Cl)ccc2n1)c1cncs1`, the INHIBITION is on record as 68.6%. The result for `c1ccc(C2CN(CCc3ccncc3)CCO2)cc1` (stereo unspecified) reads 6.12%; that for `C1CC(CO[C@@H]2CC[C@H]3[C@H]2OCCN3CC2CCOCC2)CCO1`, 7.31%. With `Cc1n[nH]c(C)c1C1CCCN1C(=O)Cc1cccc(F)c1` (stereo unspecified), the INHIBITION is 40.2%. The result for `FC1(F)CCN(Cc2ccccn2)CC12CCN(c1cccnc1)C2` (stereo unspecified) reads 85.9%. In the case of `COCCC1COC2(CCN(C(=O)c3cccn3C)CC2)C1` (stereo unspecified) it was 20.6%. The result for `O=C1CCC2(CCN(Cc3nccs3)CC2)N1Cc1ccccc1` reads 11.4%; that for `CN1CCN(Cc2cccnc2)C2(CCN(Cc3ccccn3)C2)C1=O` (stereo unspecified), -16%.

Turning to `Cc1cc(N2CCCN(C(=O)Cc3cc(F)cc(F)c3)CC2)ccn1`, the INHIBITION is on record as 28.7%. The result for `CS(=O)(=O)N1CCC2(CCN(C(=O)c3cccnc3)CC2)C1` reads 58.8%. The result for `Cc1cc(CN(C)C(=O)NCc2ccco2)no1` reads 14.1%; that for `Cc1nccn1-c1ccc(NC(=O)C2CCCN2Cc2c[nH]cn2)cc1` (stereo unspecified), 36.2%; that for `Cc1ccc(N2CCO[C@H]3CN(Cc4cccs4)C[C@H]32)nn1`, 88.2%.

As to `CNc1cccc(C2CCCN(C(=O)c3ccncc3)C2)n1` (stereo unspecified), the INHIBITION worked out at 42.1%.

Turning to `COC(=O)c1ccc(N(C)C2CCC2)nn1`, the INHIBITION is on record as 50.1%. In the case of `Cc1cc(C(=O)N(C)Cc2ccn[nH]2)c(NC(=O)C(C)(C)C)s1` it was 51.3%. The result for `O=C(c1cccc(Cl)c1)N1CC[C@H]2[C@H]1CCN2CC1CCOCC1` reads 30.1%; that for `CN1CCC(c2cc(C(F)(F)F)n3ccnc3n2)CC1`, 26.3%; that for `CC(C)c1nc(C2CCCN2CCOCC2CC2)no1` (stereo unspecified), 12.3%. The result for `Cc1cc(C)n(-c2ccc(C(=O)NCC(CO)Cc3ccco3)cc2)n1` (stereo unspecified) reads 32.1%; that for `O=C(c1cnc(NCc2sccc2Br)c(Cl)c1)N1CCCCC1`, 24.2%; that for `Cc1ccc(CN(Cc2ccccn2)C(=O)[C@H]2CC[C@@H](N)C2)s1`, 60.8%.

For `CC(C)N(Cc1ccccn1)Cc1nc2c(cnn2C)c(=O)[nH]1`, the INHIBITION is 25.65%. In the case of `Fc1cccc(CNc2cncc(-n3cccn3)n2)c1` it was 50.1%. In the case of `CC(NC(=O)CSCC#N)c1ccc(F)cc1` (stereo unspecified) it was -13.3%; in that of `Cc1ccc(N2CC[C@H]3OCC[C@@]3(C(=O)NCC3CC3)C2)nn1`, 12.5%; in that of `C1CCC(NC2CCCN(Cc3noc(C4CC4)n3)C2)C1` (stereo unspecified), 17.3%. In the case of `CC(C)c1ccc(OCCC(=O)N2CCCC(C(N)=O)C2)cc1` (stereo unspecified) it was 4.18%; in that of `CN(C)CCO[C@@H]1CC[C@H]2[C@H]1OCCN2C(=O)c1ccncc1`, 29.3%. As for `Cc1cnn(CC2CCCN2CC(=O)Nc2cc(C)no2)c1` (stereo unspecified), the INHIBITION is -0.219%. The result for `COc1ccc(NC(=O)N2CCCCC2c2ncc[nH]2)cc1` (stereo unspecified) reads 11.2%; that for `CCOC(=O)c1nc(CC(=O)Nc2ccc3cc[nH]c3c2)no1`, 3.19%. `Cc1cs/c(=N\C(=O)Cn2nc(N3CCSCC3)ccc2=O)[nH]1`: the INHIBITION was 10.1%. The result for `CCn1ncc(CN2C[C@@H]3CCCN3C[C@@H]2CCSC)c1C` reads 46%. In the case of `Cn1cc(C(=O)Nc2cccc(Oc3ccncc3)c2)ccc1=O` it was 51.5%; in that of `c1ccc(-c2nnc3sc(CCN4CCCC4)nn23)cc1`, 54.3%. The result for `O=C(Cn1ccnc1)N(CCO)CCSc1ccc(Cl)cc1` reads 9.41%; that for `CO[C@@H]1CCN(S(=O)(=O)c2cn(C)cn2)[C@H]1Cc1ccncc1`, 39.4%; that for `O=C(CC1[C@H]2CN(c3ncccn3)C[C@@H]12)Nc1cccnc1` (stereo partly specified), 13.7%.

Turning to `Cc1cccc(C(=O)N(CC(=O)O)CC(C)C)c1`, the INHIBITION was 28.1%.

For `CCC(=O)NC1CCCN(C(=O)Nc2cc(-c3ccccc3)on2)C1` (stereo unspecified), the INHIBITION was 52.6%. The result for `Cc1cc(C(=O)N2CCN(c3nc4ccccc4s3)CC2)no1` reads 36.8%; that for `O=C1CNc2ncnc(Nc3cnn(Cc4ccccc4)c3)c2N1`, 34.6%; that for `COc1ccc(CNCC2CNc3ccnn3C2)cn1` (stereo unspecified), 25.1%.

Regarding `Cc1cccc(CN2CCCCC2c2n[nH]cc2-c2cc(C)no2)c1` (stereo unspecified), the INHIBITION is reported as 31.3%. In the case of `CCN(Cc1ccccc1)C(=O)CCN1C[C@@H](C(=O)O)[C@H](C2CC2)C1` it was 5.78%; in that of `CCSc1cc(C(=O)NCc2ccccc2O)ccn1`, 34.7%; in that of `CC1CC2(CCN(C(=O)c3csnn3)CC2)c2ccccc21` (stereo unspecified), 15.9%.

With `Cc1cc(C)c(C(=O)NCCNc2ncnc3ccccc23)c(=O)[nH]1`, the INHIBITION is recorded as -21.6%. The result for `COc1cccc(CNc2nnc(C(C)(C)C)o2)c1OC` reads 7.22%; that for `Cn1ncc(N2CCC(CNC3CC(c4ccccc4)C3)CC2)cc1=O` (stereo unspecified), 63.7%; that for `Cc1ccc(NC2(C(=O)N3CCn4cncc4C3)CCCCC2)cc1C`, 42.1%.

Consider `O=c1ccncn1Cc1csc(C2CC2)n1`, for which the INHIBITION came out at 57.5%.

For the compound `O=C1CC2(CCN(S(=O)(=O)c3cccs3)C2)CN1c1cccc(F)c1` (stereo unspecified), the INHIBITION amounted to -20.8%. The result for `CCOc1ncccc1C(=O)N1CCCC(n2nc(C)cc2C)C1` (stereo unspecified) reads 0.0996%. Consider `CS(=O)(=O)NCC1CCCCN1Cc1ccccc1C#N` (stereo unspecified), for which the INHIBITION is reported as -27.6%.

`CC(C)NC(=O)NCC1(COc2cnccn2)C[C@@H](O)[C@@H](O)C1` (stereo partly specified): the INHIBITION came to 45.2%.

Regarding `COc1ccc2c(c1)nc1n2[C@@H](CNCc2ncccc2C)COC1`, the INHIBITION worked out at 51%. In the case of `CN1CCCCC[C@@H]2[C@@H]1[C@H](c1ccccc1)CN2C(=O)c1ccccn1` it was -37%. The result for `O=C(NCCNc1ccc(C(F)(F)F)cn1)c1cncc(Br)c1` reads 26.1%; that for `CC(=O)N1CCCC(c2ccc(N3CCOCC3)cn2)C1` (stereo unspecified), -4.51%.

As to `O=C(CN1CCCCC1Cn1cncn1)NC1CCN(C2CC2)CC1` (stereo unspecified), the INHIBITION came to 70.1%. Consider `COCCC(=O)N1CCC(c2noc3nc(C)cc(C(F)(F)F)c23)CC1`, for which the INHIBITION is on record as 38.1%. The result for `OCCNc1cc(N2CCC(n3cc(C4CCCC4)nn3)CC2)ncn1` reads 28%.

As for `CCc1c(C)nc2cc(C3CCN(CCc4ccccc4)C3)nn2c1O` (stereo unspecified), the INHIBITION is on record as 83.3%. In the case of `CS(=O)(=O)N1CCOCC2(CN(Cc3ccc(F)cc3)CCO2)C1` (stereo unspecified) it was 57.4%.

For the compound `CCOCc1nn(CC2CC2)c2c1CN(Cc1cccs1)CC2`, the INHIBITION was determined as 64.7%.

As for `CNc1cc(N2CCCC2CNCc2ccccn2)ncn1` (stereo unspecified), the INHIBITION is listed as -21.3%. The result for `Cc1nc(Cn2c3c(ccc2=O)CCN(CC2CCC2)CC3)cs1` reads -18.5%. On to `CCS(=O)(=O)N1CC[C@H]2CO[C@H](CN(C)C)[C@H]2C1`, for which the INHIBITION is 19.4%. In the case of `Cc1cccc(CNC[C@H]2Cn3cc(-c4ccccc4)nc3CO2)n1` it was -23.2%; in that of `N#Cc1cnc(N2Cc3cnn(Cc4ccc(F)cc4)c3C2)nc1N`, 61.2%; in that of `COCC1CN(C(=O)Cc2ccccn2)Cc2c1cnn2CC1CC1` (stereo unspecified), 15.9%. For the compound `CCOc1ccc(CN(C)C2CCN(c3cc(C)nn3C)C2=O)cc1` (stereo unspecified), the INHIBITION is reported as 24.7%.

As to `O=C(c1ccncn1)N1CCC[C@]2(C[C@H](Oc3ncccc3F)CO2)C1`, the INHIBITION turned out to be -10.3%. In the case of `Fc1ccccc1CN1CCCC2(CCN(c3ncccn3)CC2)C1` it was 30.3%; in that of `O=C1NCC[C@]12CN(Cc1ccoc1)C[C@H]2c1ccccc1`, -38.1%; in that of `c1cnn(Cc2cn3c(n2)CN(Cc2nccs2)CC3)c1`, 16.6%. In the case of `Cc1ccc(NC2CCN(C(=O)c3cccnc3O)CC2)nn1` it was 16.8%; in that of `O=C(NCc1ccccn1)c1cc2n(n1)CCNC2`, -54.5%; in that of `O=C(NCc1ccco1)N(CCCO)C1CCCc2ccccc21` (stereo unspecified), 11.9%. The result for `Cc1cc(C(=O)N(C)C)nc(C2(C)CCCN2c2ccccc2)n1` (stereo unspecified) reads 23.9035%.

Regarding `CCCNC(c1ccc(F)cc1)c1cccnc1` (stereo unspecified), the INHIBITION is 42.1%. For the compound `Cc1nc(CN(C)C2CCN(Cc3ccc4c(c3)CCC4)C2)no1` (stereo unspecified), the INHIBITION is on record as 31.3%. In the case of `c1cc(CN(CCCn2ccnc2)Cc2ccoc2)ccn1` it was 24.7%; in that of `COc1ccc(-c2cc3nc(CCNC(=O)C4CC4)nn3cn2)cc1`, 8.915%. In the case of `Cc1cc(C)nc(N2Cc3cnn(Cc4ccc(F)cc4)c3C2)n1` it was 22.4%; in that of `CCNC(=O)CNC(=O)Nc1cccc(Cl)c1SC(F)F`, 64.3%; in that of `CSCC(CCO)Nc1nc(C(F)F)nc2ccccc12` (stereo unspecified), -49%. On to `CCC(Nc1nccc(C2CCCC2)n1)c1ccncc1` (stereo unspecified), for which the INHIBITION is 84.1%. The result for `Cc1nc(CN2CCCC(NCc3nc4ccccc4s3)C2)no1` (stereo unspecified) reads 29.2%; that for `CN(CCSc1nncn1C(C)(C)C)c1ccccc1`, -9.8%. In the case of `CC(C)COCC1CN(Cc2cnn(C)c2)Cc2ncn(C)c21` (stereo unspecified) it was 28.3%. Turning to `COCC(NC1CSCCSC1)c1ccnn1C` (stereo unspecified), the INHIBITION came to 31.2%.

Values taken from ChEMBL document CHEMBL4513216, “Probing the Open Global Health Chemical Diversity Library for Multistage-Active Starting Points for Next-Generation Antimalarials” (ACS Infect Dis, 2020).
